Measured values reported in PubChem BioAssay.
Measured potencies and affinities stand elsewhere.

biological target: Cell division control protein 42 homolog (Homo sapiens) (UniProt P60953); assay: activated mutant Cdc42 GTP-binding inhibitors, dose response, biochemical, multiplex bead flow cytometry, Bodipy-FL-GTP (AID 1333); conditions: bead-based flow cytometry; series mostly up to 100 µM; GTP binding signal, percent: at the top concentration

GTP binding signal, percent, inactive:
O=C(c1cccnc1SCCc1ccccc1)N1CCOCC1 132%, COc1cc(/C=N/NC(=O)CCN2CCN(c3ccccc3)CC2)cc(OC)c1OC 55.8%, O=C(O)c1ccc(CNCc2ccccc2Cl)s1 50.8%, CCN(CC)c1ccc(/C=N/OCC(=O)Nc2cccc(C)c2)cc1 44.2%, CCc1ccccc1NCc1sc(C(=O)O)cc1C 46.5%, COc1ccc(-c2nn3c(-c4ccco4)nnc3s2)cc1OC 35%, CS(=O)(=O)Nc1ccc(Br)cc1C(=O)c1ccccc1 31.6%, Cn1c(N/N=C/c2cccs2)nc2c1c(=O)n(Cc1ccccc1)c(=O)n2C 23.5%, Cc1ccc(C(C)C)c(OCCSc2nc3ccccc3n2CC(=O)O)c1 42.8%, OCC(CO)(CO)NCc1ccc(-c2ccccc2)cc1 35.9%, CCC(Oc1ccc2ccccc2c1)C(=O)O (centres undefined) 68.2%, CCOc1ccccc1C1C(C(=O)OC)=C(N)OC2=C1C(=O)CCC2 (centres undefined) 46.7%, O=C(O)c1ccc(COc2ccc(F)cc2)o1 46.9%, COc1cc2[nH]c(=S)nc(NCCc3ccc(C)cc3)c2cc1OC 40.5%, CC(C)(C)c1ccc(OCCn2cc(C(=O)O)c3ccccc32)cc1 46.5%, COc1ccc(C2=Nn3c(nnc3-c3ccccc3)SC2)cc1OC 56.5%, COc1cc(/C=N/Nc2nn3cnnc3c3ccccc23)ccc1O 34.6%, Cc1ccc(Nc2cc(C(=O)O)c3ccccc3n2)c(C)c1 49.2%, COc1cc2c(C)nc3c(c(C)nn3-c3ccccc3)c2cc1OC 57.9%, O=C(O)c1ccc(CNCc2ccc(F)cc2)cc1 58.8%, COc1ccc(CC(C)N2CCN(Cc3ccccc3)CC2)c(OC)c1 (centres undefined) 60.2%, O=C(Cn1nc(-c2ccccc2)c2ccccc2c1=O)Nc1ccccn1 33%, CCCN(CC1CC1)C(=S)Nc1ccc(Oc2ccccc2)cc1 50.3%, Cc1cccc(CNc2nc(C)ccc2C(=O)O)c1 174%, CC(SC(=S)N(C)Cc1cccs1)C(=O)O (centres undefined) 59.2%, O=c1c2ccccc2nc2c3ccccc3c(NCc3cccnc3)nn12 46.8%, COc1ccc(C(=O)N/C(=C\c2cccc([N+](=O)[O-])c2)C(=O)Nc2cccc(C(=O)O)c2)cc1 44.7%, O=C(O)c1ccc(CSCc2ccccc2Cl)o1 44.9%, O=C(C#Cc1cccc(O)c1)c1ccc([N+](=O)[O-])cc1 280%, CCOc1ccc(-n2nc3c(=O)[nH]nc(C)c3c2C)cc1 35.3%, O=C(CNC(=O)Cc1ccccc1)N=Nc1c(O)n(Cc2ccc3c(c2)OCO3)c2ccccc12 26.3%, CCOC(=O)c1c(-c2ccccc2)csc1NC(=O)/C(C#N)=C/c1ccc(O)c(OC)c1 67.6%, C/C(=N\Nc1cc(C)nc(-c2ccccc2)n1)c1cccc([N+](=O)[O-])c1 55.8%, C=CCn1c(SCC(=O)Nc2ccc3c(c2)OCO3)nnc1-c1cc(Br)ccc1O 14.6%, CC(C)OCCCn1c(=NC(=O)c2ccncc2)c(C#N)cc2c(=O)n3ccccc3nc21 43.1%, COc1cccc(NC(=O)CSc2nc3c([nH]c4ccccc43)c(=O)n2C)c1 63.4%, COc1ccc(OCCSc2nc3nc(C)cc(C)n3n2)cc1 63.1%, CCc1nnc(NC(=O)CSc2nnc(CNc3ccc(F)cc3)n2C2CCCCC2)s1 31.4%, CCOC(=O)c1ccc2ncc(-c3ccccc3)nc2c1 57.7%
